Measured values: PubChem BioAssay AID1159580 (chemical genetic matrix, 2015)
Where “and” joins values, the source holds several entries; their conditions need not be identical. Equal values may be shown once. The whole screen tested about 5,500 compounds, of which about 2,000 (36%) were called active. Inconclusive results (about 18%) are left out. Rule as the data show it: active = normalized growth mostly below about 0.91 (no sharp cut-off); inconclusive = no clear call, values can overlap the other calls; inactive = mostly above about 0.92. This is one part of the list.

Assay: chemical genetic growth profiling, strain panel (AID 1159580);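 also: tested at 20 µM; growth read once vehicle control cultures reached saturation at 30 °C; 1 = growth at the plate median or of vehicle wells; lower values mean less growth of the strain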
Settings: S. cerevisiae deletion strains, growth OD

Measured: normalized growth

COc1cc2c(cc1OC)[C@@H]1C(=O)c3ccc(OC)c(CC=C(C)C)c3O[C@@H]1CO2
inactive: locus YAL013W, strain DEP1, stronger effect = lower value 1.03 | locus YAL021C, strain ccr4, stronger effect = lower value 1.06 | locus YAL026C, strain drs2, stronger effect = lower value 1.04 | locus YAL030W, strain snc1, stronger effect = lower value 1.02 | locus YBL061C, strain skt5, stronger effect = lower value 1.02 | locus YBR009C, strain hhf1, stronger effect = lower value 1.01 | locus YBR021W, strain FUR4, stronger effect = lower value 1.03 | locus YBR023C, strain chs3, stronger effect = lower value 1.02 | locus YBR171W, strain sec66, stronger effect = lower value 1.05 | locus YBR229C, strain ROT2, stronger effect = lower value 1.02 | locus YBR231C, strain swc5, stronger effect = lower value 1.05 | locus YBR279W, strain paf1, stronger effect = lower value 1.01 | locus YCL011C, strain gbp2, stronger effect = lower value 1.02 | locus YCL016C, strain dcc1, stronger effect = lower value 1.02 | locus YCL029C, strain bik1, stronger effect = lower value 1.02 | locus YCL061C, strain MRC1, stronger effect = lower value 0.987 | locus YCL069W, strain vba3, stronger effect = lower value 1.03 | locus YCR088W, strain abp1, stronger effect = lower value 1.02 | locus YDL005C, strain med2, stronger effect = lower value 1.02 | locus YDL035C, strain GPR1, stronger effect = lower value 1.06 | locus YDL040C, strain nat1, stronger effect = lower value 1.02 | locus YDL074C, strain BRE1, stronger effect = lower value 1.05 | locus YDL101C, strain DUN1, stronger effect = lower value 1.01 | locus YDL185W, strain tfp1, stronger effect = lower value 1.02 | locus YDL192W, strain arf1, stronger effect = lower value 1.04 | locus YDR001C, strain nth1, stronger effect = lower value 1.02 | locus YDR069C, strain doa4, stronger effect = lower value 1.03 | locus YDR101C, strain arx1, stronger effect = lower value 1.03 | locus YDR137W, strain rgp1, stronger effect = lower value 0.892 | locus YDR159W, strain sac3, stronger effect = lower value 1.02 | locus YDR162C, strain NBP2, stronger effect = lower value 1.01 | locus YDR195W, strain ref2 1.06 | locus YDR297W, strain sur2, stronger effect = lower value 1.02 | locus YDR318W, strain mcm21, stronger effect = lower value 1.01 | locus YDR334W, strain swr1, stronger effect = lower value 1.02 | locus YDR335W, strain msn5, stronger effect = lower value 1.03 | locus YDR388W, stronger effect = lower value 1.02 | locus YDR392W, strain spt3, stronger effect = lower value 0.813 | locus YDR502C, strain sam2, stronger effect = lower value 1.01 | locus YEL003W, strain gim4, stronger effect = lower value 1.03 | locus YEL037C, strain rad23, stronger effect = lower value 1.01 | locus YEL061C, strain CIN8 (second series), stronger effect = lower value 1.03 | locus YEL061C, strain CIN8, stronger effect = lower value 1.04 | locus YER015W, strain faa2, stronger effect = lower value 1.04 | locus YER016W, strain bim1, stronger effect = lower value 1.03 | locus YER110C, stronger effect = lower value 1 | locus YER111C, strain swi4, stronger effect = lower value 1.02 | locus YER155C, strain BEM2 (second series), stronger effect = lower value 1.03 | locus YER155C, strain BEM2, stronger effect = lower value 0.993 | locus YER167W, strain BCK2, stronger effect = lower value 1.01 | locus YFR010W, strain ubp6, stronger effect = lower value 1.03 | locus YGL078C, strain dbp3, stronger effect = lower value 1.01 | locus YGL086W, strain mad1, stronger effect = lower value 0.999 | locus YGL167C, strain pmr1, stronger effect = lower value 1.03 | locus YGL173C, strain kem1, stronger effect = lower value 1.04 | locus YGL227W, strain vid30, stronger effect = lower value 1.03 | locus YGL240W, strain doc1, stronger effect = lower value 1.03 | locus YGL248W, strain PDE1, stronger effect = lower value 1.02 | locus YGL253W, strain hxk2, stronger effect = lower value 1.04 | locus YGR078C, strain PAC10, stronger effect = lower value 1.05 | locus YGR135W, strain pre9, stronger effect = lower value 1.02 | locus YGR252W, strain gcn5, stronger effect = lower value 0.994 | locus YHR013C, strain ard1, stronger effect = lower value 1.14 | locus YHR027C, strain rpn1, stronger effect = lower value 1.03 | locus YHR030C, strain SLT2, stronger effect = lower value 1.02 and 1.03 | locus YHR079C, strain IRE1 (second series), stronger effect = lower value 0.997 | locus YHR079C, strain IRE1, stronger effect = lower value 1.02 | locus YHR094C, strain hxt1, stronger effect = lower value 1.01 | locus YHR129C, strain ARP1, stronger effect = lower value 1.04 | locus YHR142W, strain chs7, stronger effect = lower value 1.01 | locus YHR200W, strain rpn10, stronger effect = lower value 1.01 | locus YIL066C, strain RNR3, stronger effect = lower value 1.01 | locus YIL073C, strain SPO22, stronger effect = lower value 1.1 | locus YIL125W, strain kgd1, stronger effect = lower value 0.995 | locus YIR030C, strain dcg1, stronger effect = lower value 0.998 | locus YJL092W, strain hpr5, stronger effect = lower value 1.03 | locus YJL095W, strain BCK1 (second series), stronger effect = lower value 1.02 | locus YJL095W, strain BCK1, stronger effect = lower value 1.04 and 1.05 | locus YJL115W, strain asf1, stronger effect = lower value 1.03 | locus YJL129C, strain trk1, stronger effect = lower value 0.953 | locus YJL134W, strain LCB3, stronger effect = lower value 1.02 | locus YJL154C, strain vps35, stronger effect = lower value 1.03 | locus YJL164C, strain tpk1, stronger effect = lower value 1 | locus YJL166W, strain qcr8, stronger effect = lower value 1.03 | locus YJL168C, strain set2, stronger effect = lower value 1 | locus YJL187C, strain SWE1 (second series), stronger effect = lower value 1 | locus YJL187C, strain SWE1, stronger effect = lower value 1.04 | locus YJR066W, strain TOR1, stronger effect = lower value 0.982 | locus YKL009W, strain mrt4, stronger effect = lower value 1.04 | locus YKL068W, stronger effect = lower value 0.999 | locus YKL085W, strain MDH1 (second series), stronger effect = lower value 0.999 | locus YKL085W, strain MDH1, stronger effect = lower value 0.999 | locus YKL160W, strain elf1, stronger effect = lower value 1.02 | locus YKL190W, strain CNB1, stronger effect = lower value 1.04 | locus YKR001C, strain vps1, stronger effect = lower value 0.934 | locus YKR026C, strain gcn3, stronger effect = lower value 1 | locus YKR091W, strain srl3, stronger effect = lower value 1.02 | locus YLL001W, strain dnm1, stronger effect = lower value 1.03 | locus YLL026W, stronger effect = lower value 1.03 | locus YLL041C, strain sdh2, stronger effect = lower value 1.02 | locus YLR027C, strain aat2, stronger effect = lower value 1.02 | locus YLR039C, strain RIC1, stronger effect = lower value 0.846 | locus YLR058C, strain SHM2, stronger effect = lower value 1 | locus YLR102C, strain apc9, stronger effect = lower value 1.01 | locus YLR113W, strain HOG1, stronger effect = lower value 0.988 | locus YLR221C, strain rsa3, stronger effect = lower value 1.01 | locus YLR258W, strain gsy2, stronger effect = lower value 1.03 | locus YLR262C, strain YPT6 (second series), stronger effect = lower value 0.91 | locus YLR268W, strain sec22, stronger effect = lower value 1.05 | locus YLR320W, strain mms22, stronger effect = lower value 1.02 | locus YLR330W, strain CHS5, stronger effect = lower value 1.01 | locus YLR342W, strain FKS1, stronger effect = lower value 1.02 | locus YLR357W, strain rsc2, stronger effect = lower value 1.02 | locus YLR370C, strain arc18, stronger effect = lower value 1.02 | locus YLR371W, strain rom2, stronger effect = lower value 1.04 | locus YLR384C, strain iki3, stronger effect = lower value 1.02 | locus YLR418C, strain cdc73, stronger effect = lower value 1.01 | locus YML016C, strain PPZ1, stronger effect = lower value 1.01 | locus YML032C, strain rad52, stronger effect = lower value 1 | locus YML120C, strain ndi1, stronger effect = lower value 1.01 | locus YML124C, strain tub3, stronger effect = lower value 1.01 | locus YMR058W, strain fet3, stronger effect = lower value 1.03 | locus YMR078C, strain ctf18, stronger effect = lower value 1.01 | locus YMR125W, strain sto1, stronger effect = lower value 1.03 | locus YMR129W, stronger effect = lower value 1.02 | locus YMR205C, strain PFK2, stronger effect = lower value 0.993 | locus YMR223W, strain ubp8, stronger effect = lower value 1.02 | locus YMR231W, strain pep5, stronger effect = lower value 1.02 | locus YMR263W, strain SAP30, stronger effect = lower value 1.03 | locus YMR307W, strain GAS1, stronger effect = lower value 1.08 | locus YNL067W, strain RPL9B, stronger effect = lower value 1.04 | locus YNL071W, strain lat1, stronger effect = lower value 1.01 | locus YNL153C, strain GIM3, stronger effect = lower value 1.04 | locus YNL183C, strain NPR1, stronger effect = lower value 0.974 | locus YNL209W, strain ssb2, stronger effect = lower value 1.03 | locus YNL233W, strain BNI4, stronger effect = lower value 0.984 | locus YNL248C, strain rpa49, stronger effect = lower value 1.05 | locus YNL250W, strain rad50, stronger effect = lower value 0.961 | locus YNL271C, strain bni1, stronger effect = lower value 1.01 | locus YNL298W, strain CLA4, stronger effect = lower value 1.01 | locus YNL307C, strain MCK1, stronger effect = lower value 0.999 | locus YNL322C, strain KRE1 (second series), stronger effect = lower value 1.01 | locus YNL322C, strain KRE1, stronger effect = lower value 1.02 | locus YNR049C, strain mso1, stronger effect = lower value 1.04 | locus YNR052C, strain pop2, stronger effect = lower value 1.03 | locus YOL012C, strain htz1 1.26 | locus YOL147C, strain pex11, stronger effect = lower value 1 | locus YOR001W, strain rrp6, stronger effect = lower value 1.04 | locus YOR061W, strain CKA2, stronger effect = lower value 1.02 | locus YOR069W, strain VPS5, stronger effect = lower value 1.01 | locus YOR070C, strain gyp1, stronger effect = lower value 1.02 | locus YOR080W, strain dia2, stronger effect = lower value 1.04 | locus YOR083W, strain WHI5, stronger effect = lower value 1.02 | locus YOR106W, strain vam3, stronger effect = lower value 1.05 | locus YOR136W, strain idh2, stronger effect = lower value 1.03 | locus YOR144C, strain elg1, stronger effect = lower value 1.01 | locus YOR184W, strain ser1, stronger effect = lower value 1.05 | locus YOR231W, strain MKK1, stronger effect = lower value 1.04 | locus YOR265W, strain rbl2, stronger effect = lower value 1.02 | locus YOR270C, strain vph1, stronger effect = lower value 1.06 | locus YOR290C, strain snf2, stronger effect = lower value 1 | locus YOR316C, strain cot1, stronger effect = lower value 0.992 | locus YPL051W, strain arl3, stronger effect = lower value 1.01 | locus YPL078C, strain atp4, stronger effect = lower value 1.03 | locus YPL106C, strain sse1, stronger effect = lower value 1.1 | locus YPL240C, strain hsp82, stronger effect = lower value 1.02 | locus YPL256C, strain CLN2, stronger effect = lower value 1.03 | locus YPR119W, strain clb2, stronger effect = lower value 1.01 | locus YPR141C, strain kar3, stronger effect = lower value 1 | locus YPR163C, strain tif3, stronger effect = lower value 0.997 | locus YPR167C, strain met16, stronger effect = lower value 1.01 | strain wtn01, stronger effect = lower value 1.01
